Compound activity (PubChem BioAssay)
Hits are enriched below; roughly 1.8% of the tested compounds scored in any of these assays.
Pemphigus Ab inh – inhibitors of pemphigus antibody binding to human desmoglein-3; DSG3-coupled beads, scFv-anti-DSG3-GFP binding, flow cytometry; hits give low values; binding (percent of control), % at 10 µM; 310,000 compounds, 0.48% hits; AID 588358;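 active = binding more than 3 SD below its plate's average and above zero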;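 also: hits lower antibody fragment binding to DSG3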
GRK2 inh – human GRK2 inhibition via aptamer displacement | bead flow cytometry, FAM-aptamer displacement from GRK2 | AID 488847 | inhibition of aptamer binding, % at 10 µM | P25098 | 330,000 compounds, 0.59% hits;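 active = inhibition of aptamer binding above 40%, roughly 3 SD of noise, on plates passing a quality check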;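 also: median bead fluorescence of bound FAM aptamer so fluorescent compounds give negative values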
PKD1 inh – inhibitors of human PKD1 kinase; Q15139; 200,000 compounds, 0.056% hits; AID 797; PKD1 kinase fluorescence polarization assay; inhibition, % (no concentration beside the values)
HDAC3 inhib – blocks human histone deacetylase 3; recombinant HDAC3, fluorogenic peptide/trypsin coupled, fluorescence; inhibition, % at 8.3 µM; 320,000 compounds, 0.15% hits; in the data active = inhibition above about 26%, passing the limit was not always enough
Target sequence (O15379 whole entry, looked up): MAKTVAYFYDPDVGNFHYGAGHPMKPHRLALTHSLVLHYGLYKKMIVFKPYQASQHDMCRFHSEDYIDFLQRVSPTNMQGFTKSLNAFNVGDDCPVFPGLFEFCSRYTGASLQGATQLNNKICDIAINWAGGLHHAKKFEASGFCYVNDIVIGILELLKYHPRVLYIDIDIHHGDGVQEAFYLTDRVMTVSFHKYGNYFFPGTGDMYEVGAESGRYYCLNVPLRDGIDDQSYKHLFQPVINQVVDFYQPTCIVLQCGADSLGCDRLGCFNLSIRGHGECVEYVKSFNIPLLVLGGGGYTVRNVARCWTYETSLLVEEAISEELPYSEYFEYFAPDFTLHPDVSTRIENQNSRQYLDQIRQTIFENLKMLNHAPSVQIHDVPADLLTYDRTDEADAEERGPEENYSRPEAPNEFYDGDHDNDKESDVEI
LANA-H2A inh – blocks KSHV LANA binding to histone H2A/H2B; cell-free LANA-H2A/H2B peptide, fluorescence polarization; inhibition, % (test concentration not listed); 320,000 compounds, 0.6% hits; AID 2629; in the data active = inhibition mostly above about 10%, no sharp cut-off; inactive = mostly below about 6.7%
VLA-4 inh – inhibition in a human VLA-4 binding assay; P13612; VLA-4 expressing cells, ligand binding flow cytometry; inhibition, % (about 7 µM as worked out from the volumes in the protocol); 330,000 compounds, 0.2% hits
VLA-4 mod pick – human VLA-4 allosteric modulation in cherry picked compounds; shares compounds with VLA-4 inh; U937 cells, HUTS-21 LIBS mAb binding, flow cytometry; LDV ligand present at threefold Kd; inhibition, % at 6.7 µM; 1,300 compounds, 2% hits; AID 2813; in the data active = inhibition above about 40%;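 also: 0% = ligand without compound and 100% = no ligand background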
GRK2 inh confirm – confirmation of human GRK2 inhibitors displacing RNA aptamer; aptamer displacement, % at 10 µM; shares compounds with GRK2 inh; bead-bound GRK2, FAM-aptamer displacement, flow cytometry; 2,000 compounds, 4% hits; AID 504451;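 active = aptamer displacement above 40%, near three times the noise of non-fluorescent compounds, on plates passing quality checks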;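 also: negative values mostly reflect intrinsic compound fluorescence rather than true enhancement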
FAM quench CP1 – quenches fluorescent RNA aptamer, GRK2 hit artifact; shares compounds with GRK2 inh; Carboxyfluorescein RNA aptamer on beads, flow cytometry quenching; hits give low values; fluorescence response (% of DMSO), % at 10 µM; 2,000 tested, under 10 active; AID 504580;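 active = compounds that quench the bead-bound fluorescent RNA probe, cutting fluorescence to under half of the solvent control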;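 also: counterscreen run without GRK2 so only probe quenching by compound is measured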
GRK2 confirm 2 – confirmation of human GRK2 inhibitors binding RNA aptamer site; 360 tested, under 10 active; bead-bound GRK2, FAM-aptamer displacement, flow cytometry; inhibition of aptamer binding, % at 10 µM; shares compounds with GRK2 inh; AID 504782;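 active = inhibition of aptamer binding above 40%, about triple the noise seen with nonglowing compounds, on plates passing quality control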;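 also: negative values mostly come from compounds that fluoresce themselves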
FAM quench SP – aptamer fluorescence quenching in GRK2 counter-screen; 360 tested, under 10 active; AID 588494; shares compounds with GRK2 inh; carboxyfluorescein RNA aptamer beads, flow cytometry quenching; hits give low values; fluorescence response vs DMSO, % at 10 µM;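 active = response vs DMSO under 50%, meaning signal dropped by over half, treated as fluorescence quencher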;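 also: labelled aptamer on streptavidin beads without GRK2 as a quench counter-screen; 100% = bead fluorescence of DMSO wells and lower means quenching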
An asterisk follows results filed as active; / = not tested or not shown. Rule as the data show it, unless noted: active = inhibition above about 50%; inactive = the rest.

SMILES | Pemphigus Ab inh | GRK2 inh | PKD1 inh | HDAC3 inhib | LANA-H2A inh | VLA-4 inh | VLA-4 mod pick | others
CN1[C@@H]2CC[C@H]1CC(OC(=O)C1C=Nc3ccccc31)C2 (stereo partly drawn) | 112.1 | 0.0 | -6.5 | 11.7 | 2.0 | 50.6* | 10.9
Cc1ccc(S(=O)(=O)NCCC(=O)Nc2ccc(Cl)cc2C(=O)c2ccccc2)cc1 | 100.6 | 0.0 | -1.1 | 2.2 | -1.7 | 9.8 | /
O=[N+]([O-])/C=C/c1c(Cl)cccc1Cl | 82.7 | / | / | / | / | / | /
N#CCCn1cc(C(=O)Nc2ccc([N+](=O)[O-])cc2)c(-c2ccc3c(c2)OCCO3)n1 | 99.5 | 66.0* | 5.0 | 7.4 | -1.7 | 23.1 | / | GRK2 confirm 2=21.6;FAM quench SP=100.0
CCCCCCCSc1cc(OC)c(CCNC)cc1OC | 112.7 | 0.0 | -4.0 | 9.1 | 2.2 | 61.1* | 0.0
C[C@]12CCC3C(CCC4=C/C(=N/OCC(=O)NC(CCC(=O)O)C(=O)O)CC[C@@]43C)C1CCC2O (stereo partly drawn) | 106.3 | 0.0 | / | -1.3 | -2.6 | 2.6 | /
Cc1[nH]c2ccc(OC(F)(F)F)cc2c1CCNCc1cccc([N+](=O)[O-])c1 | 92.4 | 0.0 | / | 10.6 | 3.7 | 39.2 | /
O=C1CCC[C@@H]2C[C@@]3(C[C@@H]4CCN1[C@H]24)Nc1cc(Cl)ccc1NC3=NCc1ccccc1 | 110.0 | / | / | / | / | / | /
CN1C(=O)NC(=O)C(N=Nc2ccc(Cl)cc2)C1=O (stereo not drawn) | 91.8 | / | / | / | / | / | /
CN1C2CCC1CC(OC(=O)c1ccc([N+](=O)[O-])cc1)C2 (stereo not drawn) | 97.1 | 1.0 | -15.9 | / | / | 12.2 | /
Cc1cccc(CN2CCCN(Cc3ccc(Cl)cc3)S2(=O)=O)c1 | 98.1 | 0.0 | / | 2.5 | -0.4 | 44.7 | -1.2
C=C1[C@H]2CC[C@H]3[C@]4(C)C[C@H](O[C@H]5O[C@H](CO)[C@@H](OS(=O)(=O)O)[C@H](OS(=O)(=O)O)[C@H]5OC(=O)CC(C)C)C[C@@H](C(=O)O)[C@H]4CC[C@]3(C2)[C@H]1O | 91.0 | 3.0 | / | -1.2 | 0.4 | 57.1* | 3.3
CS(=O)(=O)c1ccc(C2=C(CNC(=O)c3nccs3)[C@H]3CC[C@@H](C2)N3CCOc2ccccc2)cc1 | 105.2 | / | / | / | / | / | /
COC(=O)C1=C(c2cccc(Cl)c2)C[C@@H]2CC[C@H]1N2C(=O)N1CCCC1 | 104.7 | 3.0 | / | 1.6 | 4.2 | 1.6 | /
CCOC(=O)c1c(NC(=O)C(c2ccccc2)c2ccccc2)sc2c1C1CCN2CC1 | 97.5 | 1.0 | -3.7 | -0.2 | -8.7 | -4.2 | -3.0
CC12CCC(=O)C=C1CC(N1CC1)C1C2CCC2(C)C(O)CCC12 (stereo not drawn) | 103.7 | / | / | / | / | / | /
CN=C1CN(O)C(c2ccccc2)=c2cc(Cl)ccc2=N1 | 89.8 | 0.0 | / | 11.0 | 0.9 | 13.5 | /
Cc1ccc(NC(=O)c2cn(CCC#N)nc2-c2ccc3c(c2)OCCO3)c([N+](=O)[O-])c1 | 97.7 | 3.0 | 9.7 | 2.0 | 0.1 | 9.6 | /
CC(OC(=O)c1cn(C)c2ccccc12)C(=O)N(C)c1ccccc1 (stereo not drawn) | 91.0 | / | / | / | / | / | /
O=C(O)COc1ccc(Cl)cc1Cl | 99.6 | 29.0 | / | / | 1.5 | -2.2 | /
O=C1CN(O)C(c2ccccc2)=c2cc(Cl)ccc2=N1 | 94.5 | 2.0 | / | 5.9 | -1.1 | 101.0* | -12.3
COc1ccc(C(=O)OC2C[C@H]3CC[C@@H](C2)N3O)cc1OC (stereo partly drawn) | 98.5 | 2.0 | / | -11.9 | -0.4 | -17.6 | 0.6
Cc1cc(Cl)ccc1OCC(=O)O | 104.7 | 1.0 | -14.3 | -10.1 | -12.0 | 55.6* | -2.9
COC(/C(C)=C/C=C/C(C)=C/c1coc(C)n1)C(C)C1CC(O)C2(C)OC2C=CC(C)C2CC(CC(=O)O2)CC2OC2C(=O)O1 (stereo not drawn) | 89.8 | / | / | / | / | / | /
COCCCNP1(=O)OCC(C)([N+](=O)[O-])CO1 (stereo not drawn) | 93.0 | / | / | / | / | / | /
SMILES | Pemphigus Ab inh | GRK2 inh | PKD1 inh | HDAC3 inhib | LANA-H2A inh | VLA-4 inh | VLA-4 mod pick | others
CC1=NNC(=O)C1Br (stereo not drawn) | 105.2 | / | / | / | / | / | /
CCC1([N+](=O)[O-])COP(=O)(NCc2cccnc2)OC1 (stereo not drawn) | 101.2 | / | / | / | / | / | /
Cc1ccc(CN2CCCN(Cc3ccc(C)cc3)S2(=O)=O)cc1 | 94.8 | 0.0 | / | 0.1 | -0.2 | 3.7 | /
COc1cccc(O)c1CN1CCCC(C(=O)c2ccccc2SC)C1 (stereo not drawn) | 103.2 | 3.0 | -1.1 | -4.5 | -2.9 | 51.3* | -4.1
O=[N+]([O-])c1c(Cl)c(Cl)c(Cl)c(Cl)c1Cl | 103.3 | / | / | / | / | / | /
C[C@]12CCC3C(CCC4=C/C(=N/OCC(=O)NC(CCC(N)=O)C(=O)O)CC[C@@]43C)C1CCC2O (stereo partly drawn) | 108.6 | 0.0 | / | -0.2 | -4.2 | 5.0 | / | GRK2 inh confirm=3.2;FAM quench CP1=98.7
Cc1cc(C)cc(N2C(=O)NC(=O)/C(=C\c3cccn3-c3ccccc3)C2=O)c1 | 94.8 | 0.0 | -6.2 | -4.1 | 2.7 | 43.6 | 16.0
CCOc1cccc(CNCCc2c(C)[nH]c3ccc(OC(F)(F)F)cc23)c1O | 101.1 | 0.0 | / | -0.3 | -1.6 | 64.8* | 39.5
NCCc1c[nH]c2ccccc12 | 102.2 | 62.0* | -5.3 | 0.3 | 2.2 | -4.4 | / | GRK2 inh confirm=-6.5;FAM quench CP1=99.6
O=c1[nH]c(=S)n(Cc2ccc(F)cc2)c(O)c1/C=N/N1CCCCC1 | 104.4 | 2.0 | 2.3 | 4.0 | 1.3 | 56.4* | -6.9
Cc1ccc(S(=O)(=O)N[C@@H](CCCCN)C(=O)CCl)cc1 | 118.6 | 0.0 | / | 5.2 | 3.6 | 52.7* | -6.7
Nc1cc(Cl)c2nonc2c1[N+](=O)[O-] | 103.8 | 0.0 | 0.6 | 1.2 | -1.6 | 49.6* | 32.3
C/C1=C\[C@@H](C)C/C=C/[C@H]2[C@@H]3O[C@]3(C)[C@@H](C)[C@H]3[C@H](Cc4c[nH]c5ccccc45)NC(=O)[C@]32C(=O)/C=C/C(=O)[C@@H]1O | 95.7 | 1.0 | 11.7 | 6.2 | 7.5 | 69.8* | 36.9
